{
  "source": "PubChem BioAssay AID493188",
  "about": "(National Center for Advancing Translational Sciences (NCATS), 2011)",
  "target": "Galactokinase (Homo sapiens) (UniProt P51570)",
  "sequence (P51570 whole entry, looked up)": "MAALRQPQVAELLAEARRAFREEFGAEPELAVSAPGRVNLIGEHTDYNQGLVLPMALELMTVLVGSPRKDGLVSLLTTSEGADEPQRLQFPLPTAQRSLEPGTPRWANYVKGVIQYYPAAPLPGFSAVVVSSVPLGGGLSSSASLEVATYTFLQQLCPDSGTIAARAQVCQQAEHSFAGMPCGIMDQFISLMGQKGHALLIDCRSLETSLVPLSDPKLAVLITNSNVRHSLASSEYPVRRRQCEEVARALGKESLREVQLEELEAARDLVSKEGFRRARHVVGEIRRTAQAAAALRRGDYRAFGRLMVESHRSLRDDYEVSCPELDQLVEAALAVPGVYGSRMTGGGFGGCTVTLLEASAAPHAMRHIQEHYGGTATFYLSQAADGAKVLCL",
  "experiment": "Confirmation Assay for Inhibitors of Human Galactokinase (GALK): SAR round 2",
  "settings": "Recombinant GALK, Kinase-Glo ATP depletion luminescence; series mostly up to 57.5 µM",
  "description": "NIH Molecular Libraries Probe Production Centers Network [MLPCN] NIH Chemical Genomics Center [NCGC] MLPCN Grant: R03 MH085689-01 Assay Submitter (PI): Kent Lai (University of Utah School of Medicine, 50 N Mario Capecchi Drive, Salt Lake City, UT 84132) NCGC Assay Overview Inherited deficiency of galactose-1-phosphate uridyltransferase (GALT) can result in a potentially lethal disorder called Classic Galactosemia (OMIM 230400). Several lines of evidence indicate that an elevated level of galactose-1-phosphate (gal-1-p), the product of galactokinase (GALK), is a major, if not sole, pathogenic mechanism in patients with classic galactosemia. Therefore, finding inhibitors of GALK is a potential novel therapy for this inherent metabolic disease and is the long term goal of this project. Active compounds observed in the qHTS GALK assay (AID: 1868) were cherry picked and re-screened for validation. […]\nNCGC Assay Protocol Summary: Three uL/well of ATP-buffer solution (35 uM ATP, 20mM HEPES pH8.0, 5 mM MgCl2, 60 mM NaCl, 1 mM DTT, 0.01% BSA final concentration) was dispensed into 1536-well, assay plates (Greiner, solid white medium-binding plates) with Aurora Discovery BioRAPTR Flying Reagent Dispenser (FRD; Beckton-Dickenson). […] Luminescence was detected with the ViewLux plate reader (Perkin Elmer, Waltham, MA) after 2 min incubation using a 1 sec exposure time and 2x binning.",
  "note": "Results filed as inconclusive are left out. Active and inactive are the calls of the source. The call rests on the fitted dose curve; in most records, active means well fitted inhibition curve with a large enough effect; inconclusive means small, poorly fitted or top-dose-only effect; inactive means flat fitted curve, though single readings scatter.",
  "data": [
    {"smiles": "CC(=O)OCOCC(=O)OCO[P+](=O)C(OCOC(C)=O)c1cc([N+](=O)[O-])ccc1Oc1ccc(Br)cc1", "note": "(stereo unspecified)", "values": [
      {"measurement": "outcome", "result": "inactive"}
    ]}
  ]
}
